According to PubChem BioAssay:
Active and inactive are the calls of the source.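 The calls were made as follows, unless noted: active = normalized viability below 100% at a tested concentration; inactive = the rest.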

Experiments:
[1] = sensitizers of A549 cells to miR-34 induction, primary screen, imaging, A549 dox-inducible miR-34, nuclei and caspase counts (AID 1347080;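 active = compounds whose cell count with miR-34 switched on is under 0.7 times the count with it off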); details: A549 miR-34 inducible, Hoechst nuclei count, 48 h
[2] = survival rescue of mitochondrial mutant cells in low glucose, primary screen, MELAS cybrids, Rieske KO mouse fibroblasts, CellTiter-Glo (AID 1508586;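 active = mean z-score across replicates of 1.96 or higher in either the MELAS or the Rieske mutant cell line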;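 also: z relative to plate mean and SD of compound and empty wells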)
[3] = ovarian cancer cell viability with rucaparib, profiling panel, oncology-focused library, rucaparib conditional (AID 1508598); details: patient-derived ovarian cancer cells, CellTiter-Glo viability, 144 h, stronger effect = lower value
[4] = stronger effect = lower value, cell number ratio, induced over uninduced
[5] = measured here: relative caspase fold change +Dox/-Dox
[6] = measured here: total cells with miR-34 induction, stronger effect = lower value
[7] = measured here: total cells without miR-34 induction
[8] = MELAS cybrid survival, CellTiter-Glo 48 h, stronger effect = higher value
[9] = Rieske KO mouse fibroblast survival, CellTiter-Glo 72 h
[10] = at 0.000305 µM, OCI-C5x cells, with rucaparib 10 µM, 100% = cells with rucaparib alone
[11] = at 0.000305 µM, OCI-C5x cells, without rucaparib
[12] = at 0.000305 µM, OCI-P5x cells, with rucaparib 20 µM, 100% = cells with rucaparib alone
[13] = at 0.000305 µM, OCI-P5x cells, without rucaparib
[14] = at 0.00122 µM, OCI-C5x cells, with rucaparib 10 µM, 100% = cells with rucaparib alone
[15] = at 0.00122 µM, OCI-C5x cells, without rucaparib
[16] = at 0.00122 µM, OCI-P5x cells, with rucaparib 20 µM, 100% = cells with rucaparib alone
[17] = at 0.00122 µM, OCI-P5x cells, without rucaparib
[18] = at 0.00488 µM, OCI-C5x cells, with rucaparib 10 µM, 100% = cells with rucaparib alone
[19] = at 0.00488 µM, OCI-C5x cells, without rucaparib
[20] = at 0.00488 µM, OCI-P5x cells, with rucaparib 20 µM, 100% = cells with rucaparib alone
[21] = at 0.00488 µM, OCI-P5x cells, without rucaparib
[22] = at 0.0195 µM, OCI-C5x cells, with rucaparib 10 µM, 100% = cells with rucaparib alone
[23] = at 0.0195 µM, OCI-C5x cells, without rucaparib
[24] = at 0.0195 µM, OCI-P5x cells, with rucaparib 20 µM, 100% = cells with rucaparib alone
[25] = at 0.0195 µM, OCI-P5x cells, without rucaparib
[26] = at 0.0781 µM, OCI-C5x cells, with rucaparib 10 µM, 100% = cells with rucaparib alone
[27] = at 0.0781 µM, OCI-C5x cells, without rucaparib
[28] = at 0.0781 µM, OCI-P5x cells, with rucaparib 20 µM, 100% = cells with rucaparib alone
[29] = at 0.0781 µM, OCI-P5x cells, without rucaparib
[30] = at 0.313 µM, OCI-C5x cells, with rucaparib 10 µM, 100% = cells with rucaparib alone
[31] = at 0.313 µM, OCI-C5x cells, without rucaparib
[32] = at 0.313 µM, OCI-P5x cells, with rucaparib 20 µM, 100% = cells with rucaparib alone
[33] = at 0.313 µM, OCI-P5x cells, without rucaparib
[34] = at 1.25 µM, OCI-C5x cells, with rucaparib 10 µM, 100% = cells with rucaparib alone
[35] = at 1.25 µM, OCI-C5x cells, without rucaparib
[36] = at 1.25 µM, OCI-P5x cells, with rucaparib 20 µM, 100% = cells with rucaparib alone
[37] = at 1.25 µM, OCI-P5x cells, without rucaparib
[38] = at 5 µM, OCI-C5x cells, with rucaparib 10 µM, 100% = cells with rucaparib alone
[39] = at 5 µM, OCI-C5x cells, without rucaparib
[40] = at 5 µM, OCI-P5x cells, with rucaparib 20 µM, 100% = cells with rucaparib alone
[41] = at 5 µM, OCI-P5x cells, without rucaparib

COc1cc2c(c(OC)c1OC)-c1c(cc3c(c1OC)OCO3)CC(C)C(C)C2 (stereo not given)
1.02: fold change [1, 5]
8490: cell count [1, 7]
inactive: fold change [1, 4] 0.915 | z-score [2, 8] -0.0751
7770: cell count [1, 6]
-0.149: z-score [2, 9]

OC1CO[C@H]2C(O)CO[C@H]12 (stereo not given in full)
8830: cell count [1, 6]
0.942: fold change [1, 5]
inactive: fold change [1, 4] 0.905 | z-score [2, 8] -0.254
9750: cell count [1, 7]
-0.154: z-score [2, 9]

COc1cc(C(=O)NC2CCN(C)CC2)ccc1Nc1ncc2c(n1)N(C1CCCC1)CC(F)(F)C(=O)N2C
active: viability [3, 11] 98.4% | viability [3, 12] 95.2% | viability [3, 13] 86.9% | viability [3, 14] 97.8% | viability [3, 16] 99.5% | viability [3, 17] 93.6% | viability [3, 20] 89.4% | viability [3, 21] 69.2% | viability [3, 22] 73.1% | viability [3, 23] 61.3% | viability [3, 24] 68.6% | viability [3, 25] 21.8% | viability [3, 26] 64% | viability [3, 27] 42.6% | viability [3, 28] 63% | viability [3, 29] 15.8% | viability [3, 30] 39.9% | viability [3, 31] 27.3% | viability [3, 32] 70.3% | viability [3, 33] 15.5% | viability [3, 34] 31% | viability [3, 35] 19.6% | viability [3, 36] 66.4% | viability [3, 37] 17.5% | viability [3, 38] 25.7% | viability [3, 39] 19.7% | viability [3, 40] 53.1% | viability [3, 41] 17.9%
0.442: fold change [1, 5]
1340: cell count [1, 6]
-2.73: z-score [2, 9]
inactive: fold change [1, 4] 1.05 | z-score [2, 8] -0.321 | viability [3, 10] 103% | viability [3, 15] 102% | viability [3, 18] 111% | viability [3, 19] 105%
1280: cell count [1, 7]

Nc1nonc1C(=Nc1ccc(F)c(Cl)c1)NO
1.22: z-score [2, 9]
9860: cell count [1, 7]
inactive: fold change [1, 4] 0.862 | z-score [2, 8] -0.315 | viability [3, 10] 127% | viability [3, 11] 108% | viability [3, 14] 121% | viability [3, 15] 110% | viability [3, 18] 122% | viability [3, 19] 114% | viability [3, 22] 124% | viability [3, 23] 101% | viability [3, 26] 116% | viability [3, 27] 107% | viability [3, 28] 105% | viability [3, 30] 116% | viability [3, 31] 107% | viability [3, 33] 102% | viability [3, 34] 127% | viability [3, 35] 115% | viability [3, 38] 114% | viability [3, 39] 120%
0.685: fold change [1, 5]
active: viability [3, 12] 87% | viability [3, 13] 92.2% | viability [3, 16] 90.4% | viability [3, 17] 100% | viability [3, 20] 94% | viability [3, 21] 98% | viability [3, 24] 99.2% | viability [3, 25] 95.7% | viability [3, 29] 100% | viability [3, 32] 99.5% | viability [3, 36] 91.9% | viability [3, 37] 99.5% | viability [3, 40] 79% | viability [3, 41] 90.1%
8500: cell count [1, 6]

OC(c1cc(C(F)(F)F)nc2c(C(F)(F)F)cccc12)[C@H]1CCCCN1 (stereo not given in full)
inactive: fold change [1, 4] 0.875 | z-score [2, 8] 0.101
6090: cell count [1, 7]
0.688: fold change [1, 5]
-0.0437: z-score [2, 9]
5320: cell count [1, 6]

C=CS(=O)(=O)NC1CCN(C(=O)CNc2cc(I)c(Cl)cc2OC)CC1
0.391: fold change [1, 5]
1.48: z-score [2, 9]
inactive: fold change [1, 4] 1.09 | z-score [2, 8] 0.491 | viability [3, 10] 129% | viability [3, 11] 112% | viability [3, 13] 100% | viability [3, 14] 117% | viability [3, 15] 106% | viability [3, 16] 108% | viability [3, 17] 101% | viability [3, 18] 110% | viability [3, 19] 116% | viability [3, 20] 103% | viability [3, 21] 102% | viability [3, 22] 117% | viability [3, 23] 102% | viability [3, 24] 101% | viability [3, 26] 121% | viability [3, 27] 107% | viability [3, 28] 107% | viability [3, 30] 119% | viability [3, 34] 111% | viability [3, 35] 106% | viability [3, 38] 117% | viability [3, 39] 105%
active: viability [3, 12] 97.3% | viability [3, 25] 96.9% | viability [3, 29] 90.5% | viability [3, 31] 93.3% | viability [3, 32] 93.4% | viability [3, 33] 95.6% | viability [3, 36] 96.2% | viability [3, 37] 84.8% | viability [3, 40] 90.8% | viability [3, 41] 86%
4400: cell count [1, 6]
4020: cell count [1, 7]

CN(C)CCSSCCNC(=O)C1CCN(C(=O)CSc2ccc(Cl)cc2)CC1
inactive: fold change [1, 4] 0.922 | z-score [2, 8] -0.0132 | viability [3, 10] 118% | viability [3, 11] 110% | viability [3, 12] 103% | viability [3, 14] 117% | viability [3, 15] 112% | viability [3, 16] 102% | viability [3, 17] 101% | viability [3, 18] 126% | viability [3, 19] 112% | viability [3, 20] 109% | viability [3, 21] 103% | viability [3, 22] 122% | viability [3, 23] 105% | viability [3, 24] 106% | viability [3, 26] 129% | viability [3, 27] 112% | viability [3, 28] 103% | viability [3, 30] 124% | viability [3, 34] 120% | viability [3, 35] 112% | viability [3, 38] 137% | viability [3, 39] 140%
active: viability [3, 13] 95.4% | viability [3, 25] 100% | viability [3, 29] 95.1% | viability [3, 31] 91.9% | viability [3, 32] 98.4% | viability [3, 33] 89.4% | viability [3, 36] 93.2% | viability [3, 37] 90.1% | viability [3, 40] 88.3% | viability [3, 41] 87.3%
7870: cell count [1, 6]
1: z-score [2, 9]
8530: cell count [1, 7]
0.314: fold change [1, 5]
